The text below walks through data of PubChem BioAssay AID1851 (National Center for Advancing Translational Sciences (NCATS), 2009).

In all, about 16,000 compounds went through this assay and about 4,000 (25%) were called active. Inconclusive results (about 26%) are left out. Calls follow the shape of the dose curve; as a rule, active = well fitted curve in the direction sought with a large enough effect; inconclusive = small, poorly fitted or top-dose-only effect, or effect the other way; inactive = no such curve, though single readings can be large or run the other way. The list is a sample of the results.
% is scaled to controls: 0 for no effect and ±100 for the full control effect.

The target in the test is Cytochrome P450 2C9 (Homo sapiens) (UniProt P11712). Briefly: Cytochrome panel assay with activity outcomes. As to conditions: recombinant CYP, pro-luciferin dealkylation, luminescence, p450-cyp2c9; series mostly up to 57.1 µM; activity, negative = inhibition: at the top concentration.
Cytochrome P450 2C9 (Homo sapiens), sequence (P11712 whole entry, looked up): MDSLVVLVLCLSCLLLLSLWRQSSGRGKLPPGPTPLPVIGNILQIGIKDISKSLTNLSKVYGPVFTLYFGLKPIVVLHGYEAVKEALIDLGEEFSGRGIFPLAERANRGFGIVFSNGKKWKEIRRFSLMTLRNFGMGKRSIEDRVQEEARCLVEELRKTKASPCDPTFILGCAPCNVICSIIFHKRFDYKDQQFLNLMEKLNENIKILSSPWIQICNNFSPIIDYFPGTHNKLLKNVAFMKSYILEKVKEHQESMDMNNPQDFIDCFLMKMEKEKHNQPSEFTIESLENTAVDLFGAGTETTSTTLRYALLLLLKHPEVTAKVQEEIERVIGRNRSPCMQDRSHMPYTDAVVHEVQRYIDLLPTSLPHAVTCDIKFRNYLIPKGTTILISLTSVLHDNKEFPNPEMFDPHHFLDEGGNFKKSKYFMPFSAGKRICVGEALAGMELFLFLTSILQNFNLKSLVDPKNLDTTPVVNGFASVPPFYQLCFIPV
`O=c1c(Cl)c(N2CCN(S(=O)(=O)c3ccc(F)cc3)CC2)cnn1-c1cccc(Cl)c1`: the “activity, negative = inhibition” value was -28.2% (inactive). On to `O=C(CC(c1ccccc1)c1ccccc1)Nc1ccc2c(c1)OCCO2`, for which the AC50 is 4.47 µM (active). For the compound `C/C=C\C(=O)N(CC)c1ccccc1C`, the activity, negative = inhibition was -28.3% [at 25.6 µM] (inactive).

In the case of `COc1ccc(NC(=O)CC2C(=O)N(c3cccc(OC)c3)C(=O)N2C2CCCCC2)cc1` (stereo not drawn), the AC50 was 15.8 µM (active).

Regarding `COc1ccc(OC)c(C2CC(=O)C3=C(C2)NC(=O)CC3c2ccc(O)c(OC)c2)c1` (stereo not drawn), the AC50 was 11.2 µM (active). As to `CC(=O)Nc1ccc(NC(=O)CSc2nnc(-c3ccccc3)n2Cc2ccc3c(c2)OCO3)cc1`, the AC50 is 11.2 µM (active). Take `O=C(Nc1cccnc1Cl)C1c2ccccc2Oc2ccccc21`: the AC50 is 1.12 µM (active). With `CCC/C=C(\CCC)C(NC(=O)c1ccc(C(=O)OC)cc1)c1ccc(C(=O)OC)cc1` (stereo not drawn), the AC50 is 2 µM (active).

With `N#Cc1ccccc1-c1ccc2ncnc(NC3CC3)c2c1`, the activity, negative = inhibition is -9.89% [at 2.29 µM] (inactive). With `COc1ccc(C2c3c(ncn(CCN4CCOCC4)c3=N)Oc3ccc4ccccc4c32)cc1OC` (stereo not drawn), the AC50 was 8.91 µM (active). Regarding `Cn1c(SCC(=O)c2ccc3c(c2)Cc2ccccc2-3)nnc1-c1ccccc1`, the AC50 was 8.91 µM (active). Regarding `COc1cccc(-c2nnc3sc(-c4ccc(C)cc4)nn23)c1`, the AC50 was 10 µM (active). On to `COc1ccccc1CCn1c(=O)c(-c2cccs2)nc2cncnc21`, for which the AC50 is 2.51 µM (active). Regarding `Cc1ncc([N+](=O)[O-])n1CCO`, the activity, negative = inhibition is -6.17% [at 25.6 µM] (inactive). Take `O=c1nc2ccccc2c2n1C[C@H](CN1CCN(c3ccccc3)CC1)N2`: the “activity, negative = inhibition” value is 12.7% (inactive). Take `CC(=O)OC[C@@H]1O[C@@H](O/N=C2/C[C@@H](O)[C@@H](O)[C@@H]3[C@@H]4C(=O)N(c5cccc(Oc6ccccc6)c5)C(=O)[C@H]4CC[C@@H]23)[C@H](OC(C)=O)[C@H](OC(C)=O)[C@@H]1OC(C)=O`: the activity, negative = inhibition is 20.1% [at 11.4 µM] (inactive).

Consider `Cc1ccc(-[n+]2cc(=O)o[nH]2)cc1`, for which the “activity, negative = inhibition” value is 2.87% [at 11.4 µM] (inactive). With `COc1ncc2nc(-c3cn(C)c4ccccc34)c(=O)n(CCC#N)c2n1`, the “activity, negative = inhibition” value was 7.16% (inactive). Same read-out and setting: for `COc1ccc(N2C(N)=NC(N)=NC2(C)C)cc1` the value was 3% (inactive).

`Fc1cccc(CSc2ncnc3c2ncn3[C@H]2CCCS2)c1`: the “activity, negative = inhibition” value is 9.41% [at 11.4 µM] (inactive). For the compound `CC1CC2=C(NC(=S)NC2c2ccc(F)cc2)/C(=C/c2ccc(F)cc2)C1` (stereo not drawn), the AC50 was 8.91 µM (active).

On to `C=CC[C@@H]1C=C[C@@H](O/N=C\c2ccc(C(=O)N3[C@H](c4ccc(C)cc4)[C@@H](C)CC[C@H]3C(=O)OC)cc2)[C@@H](CO)O1`, for which the AC50 was 3.98 µM (active). In the case of `O=[N+]([O-])c1cccc2c(Br)[nH]nc12`, the “activity, negative = inhibition” value was 28.7% (inactive).

As for `COc1ccccc1/C=C/C=N/N1CCN(Cc2cccc3ccccc23)CC1`, the “activity, negative = inhibition” value was 25.5% (inactive). In the case of `COc1ccc(C(=O)N2CCC[C@@]3(CCN(Cc4ccc(C#N)cc4)C3)C2)cc1`, the “activity, negative = inhibition” value was 7.58% (inactive). Consider `Cc1ccccc1/C=N\NC(=O)c1csnn1`, for which the “activity, negative = inhibition” value was -21.1% (inactive). In the case of `COc1ccc(Nc2ncnc3sc(-c4ccccc4)cc23)cc1`, the AC50 was 3.98 µM (active). In the case of `Cc1cc(C(=O)NCc2ccccc2)no1`, the “activity, negative = inhibition” value is -34.4% (inactive).

`N#CC1=C(SCC(N)=O)NC2=C(C(=O)c3ccccc32)C1c1ccc(Cl)cc1` (stereo not drawn): the AC50 is 6.31 µM (active). Turning to `Cc1ccc(NC(=O)CSc2nnc(-c3ccncc3)o2)cc1`, the AC50 is 3.55 µM (active). On to `CCOC(=O)c1sc(NC(C)=O)nc1-c1ccccc1`, for which the AC50 is 31.6 µM (active).

In the case of `Cc1cnc(CNc2ccnc(-c3ccccc3C(F)(F)F)n2)cn1`, the activity, negative = inhibition was 8.33% [at 2.29 µM] (inactive).

As to `O=C(O)CSc1ccn(Cc2ccccc2)c1`, the activity, negative = inhibition was -1.85% [at 11.4 µM] (inactive). With `Cn1cc(-c2nc3cncnc3n(Cc3ccccc3Cl)c2=O)c2ccccc21`, the “activity, negative = inhibition” value was -18.5% (inactive). Regarding `O=C(c1ccc(Cl)cc1)N1CCCC(c2ccccc2)=N1`, the AC50 was 10 µM (active). In the case of `CCN(CC)c1ccc2cc(C(C)=O)c(=O)oc2c1`, the “activity, negative = inhibition” value is 15.9% (inactive). Regarding `Cc1ccccc1CNc1ncnc2c1ncn2[C@@H]1O[C@@H](CO)[C@H](O)[C@@H]1O`, the “activity, negative = inhibition” value is 5.73% (inactive). In the case of `CCOC(=O)C1=C(C)C(c2ccccc2OC)NC(=S)N1` (stereo not drawn), the AC50 was 15.8 µM (active).

Consider `Cc1cccc(NC(=O)CSc2nc(COc3ccccc3)nc3ccccc23)c1C`, for which the AC50 is 0.631 µM (active).

Consider `NC(N)=N/N=C\c1ccc(C2CCNCC2)cc1`, for which the activity, negative = inhibition was 2.7% [at 11.4 µM] (inactive). Take `O=C(CSc1n[nH]c(-c2ccccc2O)n1)N1CCCc2ccccc21`: the AC50 was 1.12 µM (active).

In the case of `C#CCSc1nnc(-c2sc3ccccc3c2Cl)o1`, the “activity, negative = inhibition” value is -29.7% (inactive).

On to `O=C(CCc1ccccc1)NNC(=O)c1ccco1`, for which the “activity, negative = inhibition” value was -10.8% (inactive). `CCOC(=O)N1CCN(C(=O)c2ccc3nc(SCc4ccc(F)cc4)n(C)c3c2)CC1`: the AC50 was 1.58 µM (active).

As for `O=C(CSc1nc2ccccc2s1)NNC(=S)Nc1ccc(Br)cc1`, the AC50 was 5.01 µM (active).

As to `CC(=O)NCCNc1ncnc2ccc(-c3cccc(NS(C)(=O)=O)c3)cc12`, the activity, negative = inhibition is -12.9% [at 2.29 µM] (inactive).

Consider `Cc1ccc(C(=O)N2CCN(c3ccc(C(F)(F)F)cn3)CC2)cc1`, for which the AC50 is 15.8 µM (active). For `COc1ccc(C2/C(=C(/O)c3ccc(Cl)cc3)C(=O)C(=O)N2CCN2CCOCC2)c(OC)c1` (stereo not drawn), the “activity, negative = inhibition” value is -24.6% (inactive). Same read-out and setting: for `O=C(O)C12CC3(C(=O)O)CC(C(=O)O)(CC(C(=O)O)(C1)C3=O)C2=O` the value was -3.16% [at 11.4 µM] (inactive). For `CC1(C)CC(=O)C/C(=N/NC(=O)CCCOc2ccc(Cl)cc2Cl)C1`, the “activity, negative = inhibition” value was 17.7% (inactive). Still for that read-out and setting: the same measure for `COC(=O)Cn1cnc(=O)c(C#N)c1/C=C/N(C)C`: -7.06% (inactive).

As to `C/C(CC/C(C)=N/O)=N/O`, the activity, negative = inhibition is -9.93% [at 11.4 µM] (inactive).

Take `C/C(=C\C1CCCCC1)C(NC(=O)c1ccc(C(F)(F)F)cc1)c1ccc(-c2ccccc2)cc1` (stereo not drawn): the “activity, negative = inhibition” value is 17.2% (inactive). In the case of `COc1cc(/C=N/NC(N)=O)c(Br)cc1OCC(=O)Nc1ccccc1C`, the AC50 was 3.16 µM (active). As to `COc1ccc(NC(=O)CSc2nc3ccccc3c(=O)n2CCC(=O)N2CCCCC2)cc1`, the AC50 was 3.98 µM (active). For the compound `CCCNC(=O)OC[C@@H]1O[C@H](CCO/N=C\[C@@H](C)[C@H](OCc2ccccc2)C(C)C)C=C[C@@H]1Oc1ccc(OC)cc1`, the activity, negative = inhibition is -22.3% [at 11.4 µM] (inactive). Regarding `CN(C)c1ncc2nc(-c3ccccc3)c(=O)n(Cc3ccc(F)cc3)c2n1`, the “activity, negative = inhibition” value was -9.82% (inactive).

As for `CN(C)Cc1ccccc1-c1nccc(NCc2cccs2)n1`, the activity, negative = inhibition was 13.4% [at 2.29 µM] (inactive). As for `COc1c(C)c2c(c(O)c1C/C=C(\C)CCC(=O)O)C(=O)OC2`, the AC50 result is “inactive”. Consider `Nc1cccc(OCc2nc(N)nc(N)c2-c2ccc(Cl)cc2)c1`, for which the activity, negative = inhibition was -4.32% [at 11.4 µM] (inactive). Consider `C[C@@H](N)C(=O)O`, for which the “activity, negative = inhibition” value was -3.47% (inactive). For `CN(C)Cc1cc(C(C)(C)C)ccc1-c1ccc(C(C)(C)C)cc1CN(C)C`, the activity, negative = inhibition was 12.6% [at 11.4 µM] (inactive). For the compound `Cc1cc(-c2ccc(Cl)cc2)oc(=O)c1NC(=O)c1ccccc1`, the “activity, negative = inhibition” value is -24.3% (inactive). As to `CC(C)C(=O)N[C@@H]1CCCN1C(=O)/C=C\c1ccccc1`, the activity, negative = inhibition was -11.6% [at 11.4 µM] (inactive). Take `CN(C)c1ncc2nc(-c3ccc(Cl)cc3)c(=O)n(Cc3cccs3)c2n1`: the “activity, negative = inhibition” value was -13.6% (inactive).

With `CCc1cc2c(nc1CC)CCN(CC/C(C)=N/OCC[C@@H]1C=C[C@H](OC(C)=O)[C@H](COC(C)=O)O1)C2`, the activity, negative = inhibition is -1.15% [at 11.4 µM] (inactive). For `O=C(NC12CC3CC(CC(C3)C1)C2)c1ccc(COc2ccc(Cl)cc2[N+](=O)[O-])o1`, the AC50 was 7.94 µM (active). Take `CN(Cc1ccccc1)c1nc(-c2ccc([N+](=O)[O-])cc2)nc2ccccc12`: the AC50 was 0.501 µM (active). For `COc1ccccc1CNc1ccnc(-c2ccc3c(c2)OCO3)n1`, the activity, negative = inhibition is -27.5% [at 2.29 µM] (inactive). As to `CCCSc1nc(SCC(=O)NCc2ccccc2)c2c3c(sc2n1)COC(C)(CC)C3` (stereo not drawn), the AC50 was 3.98 µM (active). Turning to `O=C(c1cc(-c2cccs2)on1)N1CCN(c2ccc(F)cc2)CC1`, the AC50 is 1.58 µM (active).

Take `Cc1cccc(C)c1NC(=O)c1cc2c(=O)c3ccccc3oc2nc1C(F)(F)F`: the “activity, negative = inhibition” value was -34.5% (inactive).

For the compound `Cc1cccc(N(CC(=O)NCCSCc2ccco2)S(=O)(=O)c2ccccc2)c1`, the AC50 was 4.47 µM (active).

`CC(C)(C)c1c2c(c(C(C)(C)C)c3c1OCN(Cc1ccccc1)C3)OCN(Cc1ccccc1)C2`: the activity, negative = inhibition was -7.82% [at 11.4 µM] (inactive). In the case of `Cc1ccc([C@@]2(C)CC/C(=N/N=C3\CC[C@](C)(c4ccc(C)c(C)c4)c4cc(C)c(C)cc43)c3cc(C)c(C)cc32)cc1C`, the activity, negative = inhibition is -6.14% [at 11.4 µM] (inactive). As to `Nc1nc(-c2cccnc2)cc(-c2cc(-c3cccnc3)nc(N)n2)n1`, the activity, negative = inhibition was -11.2% [at 11.4 µM] (inactive). With `Cc1onc(-c2ccccc2Cl)c1C(=O)NCC(=O)O`, the “activity, negative = inhibition” value is -18% (inactive). The same measure, in the same setting: the same measure for `O=C(O)[C@@H]1[C@@H](C(=O)NCc2cccnc2)[C@@H]2C=C[C@@H]1O2`: 0.756% [at 11.4 µM] (inactive); for `CC/C=C\CC[C@H](O)C1=CCCCC1=O`: -1.13% [at 11.4 µM] (inactive); for `O=C(C1CCN(S(=O)(=O)N2CCOCC2)CC1)N1CCN(Cc2ccccc2)CC1`: -10.1% (inactive).

On to `O=c1c2ccccc2nc2n1CC/C2=C\c1ccccc1[N+](=O)[O-]`, for which the AC50 is 5.01 µM (active).

Consider `CCOC(=O)COc1cc(OCC(=O)OCC)c2c(=O)cc(-c3ccccc3)oc2c1`, for which the AC50 was 8.91 µM (active). As for `Cc1ccc(C)c(C(=O)CN2C3=NCCCN3c3ccccc32)c1`, the “activity, negative = inhibition” value is -20.6% (inactive). Regarding `COCC(=O)N1CCC2(CC1)CCN(c1cccc(-c3ccccc3)c1)CC2`, the “activity, negative = inhibition” value is -12.7% (inactive). The same measure, in the same setting: for `C=CC[C@@H]1C=C[C@@H](O/N=C\C[C@@H]2C=C[C@H](OC(C)=O)[C@H](COC(C)=O)O2)[C@@H](CO)O1` the value was -4.4% [at 11.4 µM] (inactive); for `Cc1cc(N)c2cc(NC(=O)Nc3ccc4nc(C)cc(N)c4c3)ccc2n1`, -18.2% [at 11.4 µM] (inactive); for `CS(=O)(=O)Nc1cccc(-c2cncnc2NCc2cccnc2)c1`, -3.43% [at 2.29 µM] (inactive).

For the compound `Cc1cc2ccccn2c1C(=O)c1ccc(Cl)cc1`, the AC50 was 11.2 µM (active). As to `CCCCCN=c1ccn(Cc2ccccc2)c2ccccc12`, the AC50 is 0.316 µM (active).

Take `CSc1c(-c2ccccc2)nc2ccc(Cl)cc2c1C(=O)O`: the AC50 was 0.794 µM (active). On to `N[C@@H](Cn1cc(F)c(=O)[nH]c1=O)C(=O)O`, for which the “activity, negative = inhibition” value is 8.3% (inactive). For `COc1ccc(-n2ccnc2SCC(=O)Nc2ccccc2)cc1`, the AC50 is 5.01 µM (active).

Consider `Nc1nc(N)nc(CCCc2nc(N)nc(N)n2)n1`, for which the activity, negative = inhibition was 9.16% [at 11.4 µM] (inactive). As for `O=C(NCCCN1CCc2ccccc2C1)C1CCN(S(=O)(=O)N2CCCC2)CC1`, the “activity, negative = inhibition” value was -27% (inactive). On to `COc1ccc2[nH]cc(CCNc3ncncc3-c3ccccc3OC)c2c1`, for which the AC50 was 0.251 µM (active). For the compound `O=C1C(C2=NC(C(=O)O)C3C(=O)N(c4ccc(Cl)cc4)C(=O)C23)=C(O)c2ccccc21` (stereo not drawn), the “activity, negative = inhibition” value is -11.2% (inactive). Turning to `COc1ncc2nc(CCc3ccccc3)c(=O)n(CCC#N)c2n1`, the “activity, negative = inhibition” value is -25.7% (inactive). Regarding `COc1ccc(C(=O)N2CCC[C@@]3(CCN(Cc4ccccc4)C3)C2)cc1`, the “activity, negative = inhibition” value was -7.93% (inactive).

Usually AC50 stands for the concentration giving half of the maximal activity seen.
